Measured values reported in PubChem BioAssay AID485281 (National Center for Advancing Translational Sciences (NCATS), 2010).
The whole screen tested about 350,000 compounds, of which about 260 (0.074%) were called active. A call without a number means that no potency is given here. Another 8% or so got no clear call; they are omitted. Calls come from the whole dose curve; as a rule, active = well fitted inhibition curve with a large enough effect; inconclusive = small, poorly fitted or top-dose-only effect; inactive = no such curve, though single readings can be large or run the other way. For the sample, actives were picked, then their nearest neighbours and some compounds at random.

target: Ferritin light chain (Equus caballus) (UniProt P02791); test: qHTS Assay for Identification of Novel General Anesthetics; details: apoferritin/1-aminoanthracene competitive binding, fluorescence; series mostly up to 77.5 µM; note: nearly all actives have a fitted effect of over 20% in size
Summary of the method: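 Horse-spleen apoferritin (10 uM) was mixed with 50% saturated 1-aminoanthracene in PBS, exposed to compounds for 10 min at room temperature, and read for fluorescence (ex 380 nm, em 535 nm). Competitive displacement was fitted with a four-parameter Hill equation.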
Potency is the fitted concentration of half-maximal effect.

Sequence of Ferritin light chain (Equus caballus) (P02791 2-175 limits assumed): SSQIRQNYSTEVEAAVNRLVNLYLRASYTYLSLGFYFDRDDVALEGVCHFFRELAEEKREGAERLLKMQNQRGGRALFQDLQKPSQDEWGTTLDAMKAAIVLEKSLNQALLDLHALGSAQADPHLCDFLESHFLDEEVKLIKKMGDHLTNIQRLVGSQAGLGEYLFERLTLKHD

| SMILES | Potency |
| --- | --- |
| COc1ccc(C(=O)Nc2ccc(-n3nncc3-c3ccccc3)cc2)cc1OC | inactive |
| COc1ccccc1CNC(=O)CCn1c(=O)c2ccccc2n(CC(=O)Nc2cccc(Cl)c2)c1=O | inactive |
| CCOc1ccc(N(C)S(=O)(=O)c2cc(-c3cnc(C)o3)ccc2OC)cc1 | inactive |
| CCCCCCSc1nsc(N)n1 | 8.91 µM (active) |
| COc1cccc(C(c2c(O)cc(C)n(Cc3ccco3)c2=O)N2CCN(c3ccccc3)CC2)c1 (stereo unspecified) | inactive |
| O=C(NCc1ccccc1)C(=O)NCC(c1ccco1)S(=O)(=O)c1ccc(Cl)cc1 (stereo unspecified) | inactive |
| COc1ccc(OC)c(CCNC(=O)CCCn2c(=O)c3cccn3c3cccnc32)c1 | inactive |
| COc1cc2c(cc1OC)C(COc1ccc(F)cc1)N(C(=O)c1ccccc1F)CC2 (stereo unspecified) | inactive |
| CCc1ccc(NC(=O)C2CCCN2S(=O)(=O)c2ccc3nc(-c4ccccc4)[nH]c3c2)cc1 (stereo unspecified) | inactive |
| COc1ccc(CCN2C(=O)N(c3cccc(OC)c3)C(=O)C2CC(=O)Nc2ccccc2)cc1 (stereo unspecified) | inactive |
| CC(=O)N1CCc2cc(S(=O)(=O)NC(Cc3ccccc3)C(=O)NCc3ccc(C)cc3)ccc21 (stereo unspecified) | inactive |
| Cc1ccc(F)c(NC(=O)CCOc2ccccc2C)c1 | inactive |
| COc1ccc(NC(=O)CCN2CCN(CCO)CC2)cc1 | inactive |
| Cc1ccc(C(=O)Nc2ccc(OCc3cc(=O)n4c5c(sc4n3)CCCC5)cc2)cc1 | inactive |
| O=C(NCCCN1CCN(c2cccc(Cl)c2)CC1)c1nnc(Cc2ccc(F)cc2Cl)o1 | inactive |
| COC(=O)c1ccc(NC(=O)CCc2c(C)nn(-c3ccc(N4CCCC4)nn3)c2C)cc1 | inactive |
| Nc1ccc(C(=O)OCC(=O)NC2CCCc3ccccc32)cc1[N+](=O)[O-] (stereo unspecified) | 20 µM (active) |
| CC(C)c1ccc(S(=O)(=O)Nc2ccc(O)c(Sc3nc4ccccc4s3)c2)cc1 | inactive |
| COc1ccc(CCNC(=O)c2ccc3c(c2)nc(C)n3-c2ccc(Br)cc2)cc1OC | inactive |
| COc1ccc(N2CCN(c3nc(-c4ccccc4F)nc4ccccc34)CC2)cc1 | inactive |
| CCOc1ccc(C(NC(=O)c2cc(OC)c(OC)c(OC)c2)c2cc(Cl)c3cccnc3c2O)cc1 (stereo unspecified) | inactive |
| COc1ccc(-n2ccnc(NCCc3ccc(Cl)cc3)c2=O)cc1OC | inactive |

| SMILES | Potency |
| --- | --- |
| CC(C)(C)OC(=O)NCCCCCC(=O)N/N=C/c1coc2ccccc2c1=O | inactive |
| O=C(Nc1ccccc1N1CCCC1)c1ccc2ccccc2c1 | inactive |
| O=C(Nc1ccc(NC(=O)c2cccs2)cc1)c1ccc2ccccc2c1 | inactive |
| CCOc1cc(C(=O)Nc2nnc3n2CCS3)cc(OCC)c1OCC | inactive |
| CCCNC(=O)c1ccc2c(c1)ncn2-c1ccc(C)cc1C | inactive |
| CCOc1ccc(-c2cc(C)n3nc(C(=O)Nc4ccc(C)c(C)c4)cc3n2)cc1 | inactive |
| Cn1c(C(=O)N2CCC(C(=O)N3CCN(c4ccccc4)CC3)CC2)cc2sccc21 | inactive |
| CCCOc1ccc(C(=O)Nc2ccc3oc(-c4cccc(Cl)c4Cl)nc3c2)cc1 | inactive |
| O=C(Nc1ccc(Br)cc1)c1ccc(Br)c(S(=O)(=O)NCc2ccccc2)c1 | inactive |
| CCc1ccccc1OCCSc1nc(-c2cccs2)nc2cc(=O)[nH]n12 | inactive |
| CNC(=O)c1ccc(-c2nc(CN3CCc4ccccc43)c(C)o2)cc1 | inactive |
| Cc1ccccc1C(=O)N(Cc1ccc(N(C)C)cc1)CC1CCCO1 (stereo unspecified) | inactive |
| CCOc1cc(C2c3c(-c4ccc(Br)cc4)n[nH]c3C(=O)N2c2ccc(Cl)cc2)ccc1O (stereo unspecified) | inactive |
| COc1ccc2ncc3c(-c4ccc(C)c(C)c4)nn(CC(=O)NC4CCCC4)c3c2c1 | inactive |
| COC(=O)CSc1ccc2nnc(CCNS(=O)(=O)c3ccc(C)cc3)n2n1 | inactive |
| Cc1c(Cl)cccc1NC(=O)Cn1cc(C(=O)c2cccs2)c2ccccc21 | inactive |
| O=[N+]([O-])c1ccccc1NCc1ccc(Cl)cc1 | 8.91 µM (active) |
| CCOc1cccc2c1N[C@@H](c1ccc(C(=O)O)cc1)[C@H]1CC=C[C@@H]21 | inactive |
| CC(C)c1ccc(NC(=O)C2CCN(c3nc(-c4ccc(C(C)C)cc4)no3)CC2)cc1 | inactive |
| COc1ccc(Br)cc1C1CC(=O)Nc2c1c(C)nn2-c1nc(C)cc(C)n1 (stereo unspecified) | inactive |
| Cc1ccc(F)c(NC(=O)CCc2ccccc2)c1 | 12.6 µM (active) |
| COc1ccc(CCn2cc3c(c2-c2ccc(Br)cc2)c(=O)n(C)c(=O)n3C)cc1OC | inactive |

| SMILES | Potency |
| --- | --- |
| CCC1CN(S(=O)(=O)c2cc(-c3cc(C)no3)ccc2C)c2cc(C)ccc2O1 (stereo unspecified) | inactive |
| O=S(=O)(NCC(c1ccccc1)N1CCc2ccccc21)c1ccccc1 (stereo unspecified) | inactive |
| Cc1ccc(NC(=O)c2ccc3[nH]c(C)cc(=O)c3c2)c(C)c1 | inactive |
| Cc1ccc(CCNC(=O)c2ccc(CS(=O)(=O)Cc3cccc(C)c3)o2)cc1 | inactive |
| COc1cc(OC)c(OC)cc1/C=C/c1nc2ccccc2c(=O)n1-c1ccc(Br)c(C)c1 | inactive |
| CCC(=O)N1c2ccccc2CC1C(=O)N1CCN(c2ccccc2F)CC1 (stereo unspecified) | inactive |
| O=C(Cn1nc(C(F)(F)F)c2c1CCCC2)Nc1ccc(Cl)cc1 | inactive |
| O=c1c(/C=N/O)coc2ccc(Cl)cc12 | inactive |
| COc1cc(NC(=O)c2cc3ccc4cccnc4c3[nH]2)cc(OC)c1OC | inactive |
| O=C(Nc1ccccc1F)C(c1ccccc1)N1Cc2ccccc2C1=O (stereo unspecified) | inactive |
| CCC(=O)N1CCc2cc(S(=O)(=O)NC(Cc3ccccc3)C(=O)NCc3ccccc3)ccc21 (stereo unspecified) | inactive |
| COc1ccc(NC(=O)c2ccco2)cc1NC(=O)COc1ccc(C)c(C)c1 | inactive |
| CC(=O)c1ccc(NC(=O)CSc2c(C(C)C)cnc3c2c(=O)n(C)c(=O)n3C)cc1 | inactive |
| Cc1ccc2oc3c(c(=O)c2c1)C(c1ccc([N+](=O)[O-])cc1)N(CCCN1CCOCC1)C3=O (stereo unspecified) | inactive |
| COc1ccc(OC)c(NC(=O)/C=C/c2ccc(C)o2)c1 | inactive |
| CCOc1ccc(N(CC)S(=O)(=O)N2CCCC(C(=O)NCc3ccc(SC)cc3)C2)cc1 (stereo unspecified) | inactive |
| CCc1cnc2c(c1SCC(=O)c1ccccc1)c(=O)n(C)c(=O)n2C | inactive |
| COc1ccc(CNC(=O)CSCc2nc(-c3ccccc3F)oc2C)cc1 | inactive |
| COc1ccc(-c2onc(C)c2C)cc1S(=O)(=O)NCCc1ccccc1 | inactive |
| CC(C)c1ccc(OCC(=O)N(Cc2ccc(N(C)C)cc2)C2CCS(=O)(=O)C2)cc1 (stereo unspecified) | inactive |
| CSc1ccc(CCNC(=O)c2ccc3c(c2)nc2n3CCOC2)cc1 | inactive |
| Cc1cccc(N2CCN(C3=C(c4ccccc4)C(=O)c4ccccc43)CC2)c1C | inactive |

| SMILES | Potency |
| --- | --- |
| Cc1ccc(-c2cc(N)n(Cc3cccc(Cl)c3)n2)cc1 | inactive |
| CC(C)(C)OC(=O)N1CCC(c2c(C(=O)NCCc3ccsc3)cnn2-c2ccc(F)cc2F)CC1 | inactive |
| CC(C)S(=O)(=O)c1oc(-c2ccc(F)cc2)nc1S(=O)(=O)c1ccc(F)cc1 | inactive |
| Cc1c(Cl)cccc1-c1ccc(CNCCCSc2nnnn2C)o1 | inactive |
| Cc1cccc(OCC(=O)Nc2ccccc2F)c1 | inactive |
| CC(C)c1ccc(NC(=O)c2ccc(Cn3nc(N4CCN(c5ccccc5)CC4)ccc3=O)o2)cc1 | inactive |
| O=C(O)c1c(CNCc2cccc(F)c2)c2ccccc2n1Cc1ccccc1 | inactive |
| COc1ccc(Cl)cc1NC(=O)CCn1c(=O)c2cccn2c2ccccc21 | inactive |
| CCCn1c2ccccc2c2cnn(CC(=O)NCC3CCN(Cc4ccc(C)cc4)CC3)c(=O)c21 | inactive |
| O=c1cc2nc(-c3ccccc3)nc(SCCOc3ccc(Cl)cc3)n2[nH]1 | inactive |
| CCN(CC)c1ccc(NS(=O)(=O)c2cc(-c3cc(C)no3)ccc2C)c(C)c1 | inactive |
| CCOc1ccc(C(=O)Nc2ccc3nc4c(c(Nc5ccccc5OC)c3c2)CCCC4)cc1 | inactive |
| CSc1ccc(C2c3c(oc4ccccc4c3=O)C(=O)N2CCCN2CCOCC2)cc1 (stereo unspecified) | inactive |
| O=C(CSc1nccn1C1CCCC1)Nc1cc(C(F)(F)F)ccc1Cl | inactive |
| CCOc1cc(-c2nnc(SCC(=O)NC3CCCCC3)nc2-c2ccc(OC)c(OCC)c2)ccc1OC | inactive |
| CCOc1ccc(OCC)c(NC(=O)CN(c2ccc(C)cc2)S(=O)(=O)c2c(C)n[nH]c2C)c1 | inactive |
| COc1ccc(N2CCN(C(=O)C3CCCN(C(=O)c4cc5sccc5n4C)C3)CC2)cc1 (stereo unspecified) | inactive |
| Cc1cc(O)c(C(c2ccccc2)N2CCN(c3ccccc3F)CC2)c(=O)n1Cc1ccco1 (stereo unspecified) | inactive |
| COc1ccc(-c2noc(CSc3nc4ccc(C)cc4[nH]3)n2)cc1 | inactive |
| COc1ccc(CC(=O)NCCc2sc3nc(-c4ccc(OC)cc4)nn3c2C)cc1 | inactive |
